Compounds with a hit are over-represented: about 6.8% of the library has one in this group of screens.
MCF10A rerep – induces DNA re-replication in MCF 10a normal breast cells; MCF 10A DNA re-replication, Hoechst nuclear intensity, 48 h; Potency, µM (doses to about 46.1 µM), inactives show at the top dose activity, positive = re-replication, hits mostly activators; 2.9% of 350,000 active; AID 624296; also: % of control where 0% means no effect; nearly all actives have a fitted effect of over 50% in size
PTAP TSG101 blk – blocks PTAP/TSG101 interaction to inhibit HIV-1 budding. Fluorescence polarization, FITC-PTAP peptide / Tsg101 binding. Potency, µM (doses to about 115 µM), for inactives: at the top dose activity change, negative = inhibition, actives largely listed as inhibitors. 340,000 tested, under 10 active. Q99816; active = well fitted inhibition curve with a large enough effect in the main read-out, with a control signal flat, not every such curve was filed as active; inconclusive = small, poorly fitted or top-dose-only effect, or effect the other way, or a change in a side signal; inactive = no such curve, though single readings can be large or run the other way; also: % of control where 0% means no effect
Target sequence (Q99816 whole entry, looked up): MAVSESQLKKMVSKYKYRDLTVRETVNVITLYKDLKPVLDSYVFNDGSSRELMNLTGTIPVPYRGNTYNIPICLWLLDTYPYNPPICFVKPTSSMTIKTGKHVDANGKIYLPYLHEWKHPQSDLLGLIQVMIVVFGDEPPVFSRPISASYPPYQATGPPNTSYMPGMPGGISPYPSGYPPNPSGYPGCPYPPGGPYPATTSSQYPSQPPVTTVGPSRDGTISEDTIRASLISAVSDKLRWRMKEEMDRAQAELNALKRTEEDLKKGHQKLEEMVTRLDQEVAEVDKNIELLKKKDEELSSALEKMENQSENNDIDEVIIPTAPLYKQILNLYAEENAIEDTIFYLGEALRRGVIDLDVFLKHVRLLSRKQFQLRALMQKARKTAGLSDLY
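FP read-out: FITC-PTAP peptide, 50 nM final, binding Tsg101 binding domain, 10 uM final; 20 min, r.t.; 10 mM HEPES pH 7.5, 0.15 M NaCl, 0.01% Tween 20, 3 mM EDTA, 0.1 mM TCEP.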
KB-V1 cytotox – kills drug-selected multidrug resistant KB-V1 cells; KB-V1 MDR cells viability, CellTiter-Glo, 72 h; Potency, µM (titrated, usually from 46.1 µM), usual class: cytotoxic; 3.4% of 400,000 active; AID 1347076; also: % is scaled to controls: 0 for no effect and ±100 for the full control effect; nearly all actives have a fitted effect of over 60% in size
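Potencies derive from concentration-effect curves fitted to normalized luminescence (CellTiter-Glo) of KB-V1 cells treated for 72 h at 37 degrees C in phenol-red-free DMEM containing 10% FBS.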
KB-3-1 cytotox – kills parental KB-3-1 adenocarcinoma cells; KB-3-1 viability, CellTiter-Glo ATP luminescence, 72 h; Potency, µM (top dose mostly 46.1 µM), actives largely listed as cytotoxic; 1.4% of 400,000 active; also: % is scaled to controls: 0 for no effect and ±100 for the full control effect; nearly all actives have a fitted effect of over 60% in size
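Cytotoxicity in the drug-sensitive parental line KB-3-1 was scored as loss of CellTiter-Glo luminescence following 72 h incubation with compound. Values come from curve fitting of normalized concentration-response data.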
SW480 rerep – inducers of DNA re-replication in SW480 colon cancer cells | SW480 DNA re-replication, Hoechst DNA content imaging, 48 h | 1.8% of 340,000 active | Potency, µM (doses to about 46.1 µM), inactives show top-dose re-replication activation, actives largely listed as activators | AID 624297; also: % of control where 0% means no effect; nearly all actives have a fitted effect of over 55% in size
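Treated cells incubate 48 hr (37 C, 5% CO2), are stained 40 min with Hoechst, and nuclear fluorescence is enumerated; a rise in nuclei with high DNA signal marks re-replication.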
PINK1 modulator – changes PINK1 expression; PINK1 immunofluorescence, high-content cytometry, 24 h; Potency, µM (highest dose often 76.6 µM), for inactives: at the highest dose activation (PINK1 increase), usual class: activators; 0.2% of 410,000 active; active = well fitted activation curve with a large enough effect; inconclusive = small, poorly fitted or top-dose-only effect; cell line not stated here; also: % of control where 0% means no effect; nearly all actives have a fitted effect of over 65% in size
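PINK1 protein, normally rapidly degraded, was detected by immunofluorescence after 24 hour compound treatment of a stable cell line. Titration data (5 concentrations) came from laser-scanning cytometry, with CCCP-treated wells as controls.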
An asterisk follows results filed as active; i = inactive; ? = inconclusive; / = no result given; [ ] = dose if it differs, or a comment. Unless noted, calls follow the shape of the dose curve; as a rule, active = well fitted curve in the direction sought with a large enough effect; inconclusive = small, poorly fitted or top-dose-only effect, or another doubt; inactive = no such curve, though single readings can be large; an effect the other way counts as inactive or inconclusive. Potency is read from the fitted curve at half-maximal effect.

SMILES	MCF10A rerep	PTAP TSG101 blk	KB-V1 cytotox	KB-3-1 cytotox	SW480 rerep	PINK1 modulator
O=C1/C(=C/c2ccncc2)CCc2ccccc21	?	-7.7%	14.6µM*	i	20.6µM*	2.1%
COc1ccc(-n2c(CCc3ccccc3)nnc2SCC(=O)NCc2ccccc2)cc1	12.3%	4.3%	i	i	-0.3%	-0.7%
CC(C)n1cc(NC(=O)c2cc(-c3ccccc3)on2)cn1	3.66µM*	-0.2%	4.11µM*	?	5.17µM*	8.7%
COc1ccc(NC(=O)CSC2=C(C#N)C(c3ccco3)C3=C(CCCC3=O)N2)c(OC)c1 (stereo not given)	?	-11.6%	i	i	?	0.6%
CC(=O)Nc1cc(O)c2nonc2c1O	/	/	?	2.59µM*	/	-0.5%
CCOC(=O)C1CCN(CC(=O)c2c(C)[nH]c3cc(C)ccc23)CC1	-0.9%	-0.2%	i	i	-0.2%	-1.0%
Cc1cc(OCCn2cc(C(=O)c3cccs3)c3ccccc32)ccc1Cl	/	/	i	i	/	-0.3%
CCOC(=O)c1c(NC(=O)/C=C/C(=O)O)sc(C)c1-c1ccc(C(C)(C)C)cc1	?	-10.2%	?	i	18.4µM*	-1.7%
COCCn1c(SCC(=O)Nc2cc(C(C)(C)C)nn2-c2ccccc2)nc2ccccc2c1=O	-3.2%	-2.4%	?	i	-3.2%	9.9%
CCOC(=O)c1c(C)[nH]c(C)c1S(=O)(=O)N1CCCC(C(=O)N2CCN(c3ccc(Cl)cc3)CC2)C1 (stereo not given)	/	/	i	i	/	0.7%
CCOC(=O)N1CCN(C(=O)c2ccc3c(c2)NC(=O)/C(=C\c2cccc(C)c2)S3)CC1	18.4µM*	-6.0%	?	?	26.0%	0.9%
CCCNC(=O)c1cc2nc(-c3ccc(Br)cc3)cc(C(F)(F)F)n2n1	/	/	i	i	/	6.7%
COc1cccc(N2CCN(C(=O)c3ccc(CS(=O)c4ccccc4Cl)o3)CC2)c1 (stereo not given)	17.2%	-1.9%	i	0.0082µM*	0.517µM*	-1.0%
CCOC(=O)NC(C(Cl)(Cl)Cl)S(=O)(=O)c1ccccc1 (stereo not given)	?	-1.2%	i	i	?	0.0%
COc1ccc(C(=O)N2CCCC(c3nc(SCc4ccccn4)ncc3C)C2)cc1F (stereo not given)	/	/	/	/	/	0.0%
Cn1c2ccccc2c2cc(C(=O)NNC(=O)CCl)sc21	20.6µM*	0.5%	?	?	?	0.4%
Cc1cc2nc(N3CCC(NC(C)c4nc(-c5ccccn5)no4)CC3)nc(C)c2cc1C (stereo not given)	/	/	/	/	/	0.0%
CC1CCCC(NC(=O)CC2Nc3ccccc3NC2=O)C1C (stereo not given)	6.1%	-1.3%	16.4µM*	i	-55.3%	5.2%
Cc1nn(Cc2c(Cl)cccc2Cl)c(Cl)c1/C=C/C(=O)OCC(=O)NCC(F)(F)F	-2.1%	-0.2%	i	i	-4.2%	2.1%
COc1ccc(-c2cc3nc(C)cc(-c4ccc(OC)cc4)n3n2)cc1	11.6µM*	1.1%	i	i	?	7.9%
O=c1[nH]c(=O)n(-c2ccc(F)cc2)c2c1C(C(F)(F)F)(C(F)(F)F)N=C(c1ccc(F)cc1)N2	?	-2.3%	?	i	?	10µM*
CCN(CC)CCNC(=O)c1sc2nc(C)cc(C)c2c1-n1cccc1	/	/	i	i	/	-1.2%
Cc1cc2nc(SCCOC(=O)Nc3cccc(Cl)c3)nc(C)c2cc1C	?	-0.7%	i	i	6.0%	1.1%
O=C1C(Cl)=C(N2CCCCC2)C(=O)C(Cl)=C1c1cnc(N2CCCCC2)s1	5.8µM*	-0.8%	i	18.4µM*	5.8µM*	0.6%
NC(=O)c1nn2c(C(F)(F)F)cc(-c3ccc(Br)cc3)nc2c1Cl	/	/	i	i	/	-0.1%
SMILES	MCF10A rerep	PTAP TSG101 blk	KB-V1 cytotox	KB-3-1 cytotox	SW480 rerep	PINK1 modulator
COc1ccc(NC(=O)c2c(NC(=O)COc3ccccc3)sc3c2CCCCC3)cc1	/	/	i	i	/	4.4%
CC1(C(=O)Nc2cnc3ccccc3c2)CCN1C(=O)c1ccccc1CCc1ccccc1 (stereo not given)	/	/	18.4µM*	?	/	1.1%
COC(=O)[C@@]12C[C@@H](CC(=O)NCc3ccc(C)o3)C(=O)N(CCc3ccc(OC)c(OC)c3)C1=CCC(C)(C)C2	/	/	18.4µM*	?	/	/
COc1ccc(OC)c(NS(=O)(=O)c2ccc3[nH]c4c(c3c2)CCCCC4)c1	/	/	16.4µM*	?	/	?
C=CCNc1ncnc2ccccc12	-3.7%	3.9%	?	i	-7.6%	25.0%[38.3 µM]
O=[N+]([O-])c1ccc(NC(=S)NCCc2ccc(Cl)cc2)cc1	?	-0.2%	16.4µM*	?	10.8%	?
Cc1ccccc1NC(=S)NCc1ccc2c(c1)cc(C)n2C	?	-9.2%	20.6µM*	?	16.4µM*	5.0%
CCOc1cc(CNCCc2ccc(S(N)(=O)=O)cc2)cc(Cl)c1OCc1ccccc1	1.1%	-1.1%	?	i	?	-5.2%[38.3 µM]
Cn1cccc1C(=O)N1CCC2(CCN(C(=O)Nc3cccc(C#N)c3)CC2)CC1	/	/	/	/	/	0.6%
Nc1ccn(Cc2cccc(F)c2)n1	3.5%	0.7%	i	i	-2.5%	0.7%
COc1ccc(CC(=O)NCc2ccc(-n3cccc3)cc2)cc1OC	5.8µM*	-0.6%	8.2µM*	4.11µM*	5.17µM*	8.5%
COCC(=O)N1CCC2(CCCN(c3ncccn3)C2)CC1	/	/	/	/	/	-0.5%
O=C1C2C(c3ccccc3)=NN(c3ccccc3)C2C(=O)N1c1ccccc1 (stereo not given)	?	0.2%	i	i	1.3%	-2.8%
CCOC(=O)c1scc(-c2ccc(C)cc2)c1S(=O)(=O)Nc1cc(Cl)ccc1OC	/	/	i	i	/	1.7%
COc1ccc(N(CC(=O)NCCSCc2c(F)cccc2Cl)S(C)(=O)=O)cc1OC	0.7%	-5.0%	8.2µM*	i	3.5%	1.6%[38.3 µM]
COc1ccc(OC)c(C2=NOC(C(=O)N3CCCc4ccccc43)C2)c1 (stereo not given)	?	-6.0%	16.4µM*	i	-1.9%	-3.2%
Cc1cccc(Cc2cnc(NC(=O)C3=NCCN3)s2)c1	15.7%	0.1%	?	?	3.3%	2.4%
CN(NC(=O)c1cccc(Cl)c1)c1nc(-c2ccccc2)nnc1C(F)(F)F	?	-3.2%	?	23.1µM*	?	14.5%
